Measurements reported in the antibiotic and cytotoxicity screens of Wong et al. (2023).
About 3,300 (8.5%) of roughly 39,000 compounds were called active. This excerpt belongs to a sample that is enriched for actives.

system: HepG2; assay: cytotoxicity call (relative viability < 0.9); details: 10 µM

| Structure (SMILES) | cytotoxicity call |
| --- | --- |
| COc1cccc(S(=O)(=O)N(C)C[C@@H]2OCc3cn(nn3)CCCC(=O)N([C@@H](C)CO)C[C@@H]2C)c1 | inactive |
| COc1ccc(NC(=O)Nc2ccc3c(c2)CC(=O)N([C@@H](C)CO)C[C@H](C)[C@@H](CN(C)Cc2ccc(-c4ccccc4)cc2)O3)cc1 | inactive |
| COc1ccc(S(=O)(=O)N(C)C[C@@H]2OCCCC[C@H](C)Oc3ccc(NC(=O)C4CCCCC4)cc3C(=O)N([C@H](C)CO)C[C@@H]2C)cc1 | inactive |
| C[C@H]1CN([C@@H](C)CO)C(=O)c2cccc(NC(=O)C3CC3)c2O[C@@H]1CN(C)S(=O)(=O)c1ccc(F)cc1 | inactive |
| COc1ccc(NC(=O)Nc2ccc3c(c2)C(=O)N([C@H](C)CO)C[C@H](C)[C@H](CN(C)C(=O)Cc2ccccc2)OCCCC[C@@H](C)O3)cc1 | inactive |
| Brc1ccc2nc(N3CCCN(Cc4ccccc4)CC3)nc(NC3CCN(Cc4ccccc4)CC3)c2c1 | active |
| COC(=O)c1c(CC[C@@H](CO)NC(=O)N2CCC[C@H]2Cn2cc(-c3ccccn3)nn2)oc(C(C)=O)c1C(=O)OC | inactive |
| C[C@@H]1CCCCO[C@@H](CN(C)C(=O)C2CCCCC2)[C@H](C)CN([C@@H](C)CO)C(=O)c2cc(NC(=O)Nc3ccc(F)cc3)ccc2O1 | inactive |
| CC(C)NC(=O)N(C)C[C@@H]1Oc2ncc(-c3ccc(C(=O)N(C)C)cc3)cc2C(=O)N([C@H](C)CO)C[C@H]1C | inactive |
| CC(C)CN1C(=O)[C@@]2(c3ccc([N+](=O)[O-])cc3)CC(=O)N(CC34CC5CC(CC(C5)C3)C4)[C@@H]2c2ccc(CO)cc21 | inactive |
| COCCOC(=O)N1C(=O)[C@@]2(c3cc(C#CCNC(N)=O)ccc31)[C@H](C(=O)N1CCCCCCC1)[C@H]1C(=O)O[C@H](c3ccccc3)[C@H](c3ccccc3)N1[C@@H]2c1ccccc1OCCO | inactive |
| C[C@@H]1CN([C@H](C)CO)C(=O)c2cc(NC(=O)Nc3ccc(F)cc3)ccc2O[C@@H](C)CCCCO[C@H]1CN(C)C(=O)Nc1ccccc1 | inactive |
| C[C@H]1CN([C@@H](C)CO)C(=O)c2cccc(NC(=O)Nc3ccc4c(c3)OCO4)c2O[C@H]1CN(C)Cc1ccc(Oc2ccccc2)cc1 | active |
| COc1ccc(CN(C)C[C@@H]2Oc3ccc(NC(=O)CCCCCC(=O)Nc4ccccc4N)cc3CC(=O)N([C@H](C)CO)C[C@@H]2C)cc1 | inactive |
| CC(C)NC(=O)Nc1ccc2c(c1)C(=O)N([C@H](C)CO)C[C@@H](C)[C@H](CN(C)S(=O)(=O)c1cn(C)cn1)O2 | inactive |
| C[C@@H]1CN([C@@H](C)CO)S(=O)(=O)c2ccc(/C=C/c3ccccc3)cc2O[C@H]1CN(C)C(=O)Nc1cc(F)ccc1F | inactive |
| COc1cccc(C#Cc2ccc3c(c2)O[C@H](CN(C)C(=O)c2ccccn2)[C@H](C)CN([C@H](C)CO)S3(=O)=O)c1 | active |
| C[C@@H]1CN([C@@H](C)CO)C(=O)c2cccc(NC(=O)Nc3ccc(F)cc3)c2O[C@H]1CN(C)C(=O)Nc1ccc(C(F)(F)F)cc1 | inactive |
| COc1ccc(CN(C)C[C@@H]2OCCCC[C@H](C)Oc3ccc(NC(=O)Nc4ccc(OC)cc4)cc3C(=O)N([C@H](C)CO)C[C@H]2C)cc1 | inactive |
| c1cn2c3c(n1)CCCc3c1cc(C3CCCCC3)ccc12 | inactive |
| C[C@H]1CN([C@@H](C)CO)C(=O)c2cccc(NC(=O)c3ccc(-c4nccs4)cc3)c2O[C@@H]1CN(C)Cc1ccc(C(F)(F)F)cc1 | active |
| O=C(C[C@@H]1CC[C@H]2[C@@H](COC[C@H](O)CN2C(=O)Nc2ccc(Cl)c(Cl)c2)O1)NCc1ccc(Cl)c(Cl)c1 | inactive |
| C[C@H]1CN([C@@H](C)CO)C(=O)c2cc(NC(=O)Nc3ccc(C(F)(F)F)cc3)ccc2O[C@H]1CN(C)Cc1ccc(Cl)c(Cl)c1 | active |
